Data published in PubChem BioAssay AID1159580 (chemical genetic matrix, 2015).
Out of some 5,500 compounds screened, about 2,000 (36%) were called active. Another 18% or so got no clear call; they are omitted. Rule as the data show it: active = normalized growth mostly below about 0.91 (no sharp cut-off); inconclusive = no clear call, values can overlap the other calls; inactive = mostly above about 0.92. Some of the results follow.

Experiment: chemical genetic growth profiling, strain panel (AID 1159580);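 also: tested at 20 µM; growth read once vehicle control cultures reached saturation at 30 °C; 1 = growth at the plate median or of vehicle wells; lower values mean less growth of the strain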
Settings: S. cerevisiae deletion strains, growth OD
[1] = locus YAR019C, strain CDC15, hits give low values
[2] = locus YBL105C, strain PKC1, hits give low values
[3] = locus YBR135W, strain CKS1, hits give low values
[4] = locus YBR136W, strain MEC1, hits give low values
[5] = locus YBR160W, strain CDC28, hits give low values
[6] = locus YDL017W, strain CDC7, hits give low values
[7] = locus YDL028C, strain MPS1, hits give low values
[8] = locus YDL101C, strain DUN1, hits give low values
[9] = locus YDL108W, strain KIN28, hits give low values
[10] = locus YDL132W, strain cdc53, hits give low values
[11] = locus YDL214C, strain PRR2, hits give low values
[12] = locus YDR052C, strain DBF4, hits give low values
[13] = locus YDR054C, strain cdc34, hits give low values
[14] = locus YDR226W, strain ADK1, hits give low values
[15] = locus YDR477W, strain SNF1, hits give low values
[16] = locus YER123W, strain YCK3, hits give low values
[17] = locus YER133W, strain GLC7, hits give low values
[18] = locus YFL009W, strain cdc4, hits give low values
[19] = locus YFL029C, strain CAK1, hits give low values
[20] = locus YFR003C, strain YPI1, hits give low values
[21] = locus YFR019W, strain FAB1, hits give low values
[22] = locus YFR028C, strain CDC14, hits give low values
[23] = locus YGR040W, strain KSS1, hits give low values
[24] = locus YGR052W, strain FMP48, hits give low values
[25] = locus YGR092W, strain DBF2, hits give low values
[26] = locus YHR030C, strain SLT2, hits give low values
[27] = locus YHR079C, strain IRE1, hits give low values
[28] = locus YHR082C, strain KSP1, hits give low values
[29] = locus YHR205W, strain SCH9, hits give low values
[30] = locus YIL147C, strain SLN1, hits give low values
[31] = locus YJL095W, strain BCK1, hits give low values
[32] = locus YJL128C, strain PBS2, hits give low values
[33] = locus YJL157C, strain FAR1, hits give low values
[34] = locus YJR016C, strain ILV3, hits give low values
[35] = locus YJR066W, strain TOR1 (second series), hits give low values
[36] = locus YJR066W, strain TOR1, hits give low values
[37] = locus YKL048C, strain ELM1, hits give low values
[38] = locus YKL067W, strain YNK1, hits give low values
[39] = locus YKL101W, strain HSL1, hits give low values
[40] = locus YKL193C, strain SDS22, hits give low values
[41] = locus YKL203C, strain TOR2, hits give low values
[42] = locus YLR113W, strain HOG1, hits give low values
[43] = locus YLR133W, strain CKI1, hits give low values
[44] = locus YLR403W, strain SFP1, hits give low values
[45] = locus YML070W, strain DAK1, hits give low values
[46] = locus YMR001C, strain CDC5, hits give low values
[47] = locus YMR205C, strain PFK2 (second series), hits give low values
[48] = locus YMR277W, strain FCP1, hits give low values
[49] = locus YNL006W, strain LST8, hits give low values
[50] = locus YNL020C, strain ARK1, hits give low values
[51] = locus YNL161W, strain CBK1, hits give low values
[52] = locus YNL183C, strain NPR1, hits give low values
[53] = locus YNL207W, strain RIO2, hits give low values
[54] = locus YNL222W, strain SSU72, hits give low values
[55] = locus YNL307C, strain MCK1 (second series), hits give low values
[56] = locus YOL078W, strain AVO1, hits give low values
[57] = locus YOL136C, strain PFK27, hits give low values
[58] = locus YOR061W, strain CKA2, hits give low values
[59] = locus YOR119C, strain RIO1, hits give low values
[60] = locus YOR231W, strain MKK1, hits give low values
[61] = locus YOR329C, strain SCD5, hits give low values
[62] = locus YPL031C, strain PHO85, hits give low values
[63] = locus YPL153C, strain RAD53, hits give low values
[64] = locus YPL204W, strain HRR25, hits give low values
[65] = locus YPL209C, strain IPL1, hits give low values
[66] = locus YPL256C, strain CLN2, hits give low values
[67] = locus YPR025C, strain CCL1, hits give low values
[68] = locus YPR106W, strain ISR1, hits give low values
[69] = locus YPR111W, strain DBF20, hits give low values
[70] = strain NNK1, hits give low values
[71] = strain TSCII, hits give low values

Measured: normalized growth

CC(C)(C)NCC(O)COc1cccc2[nH]c(=O)[nH]c12 (stereo not given)
inactive: locus YAL040C, strain CLN3, hits give low values 1.02 | locus YCL061C, strain MRC1 (second series), hits give low values 1.01 | locus YDR150W, strain NUM1, hits give low values 1 | locus YDR363W, strain ESC2, hits give low values 1.01 | locus YER002W, strain NOP16, hits give low values 1.02 | locus YJR075W, strain HOC1, hits give low values 1.01 | locus YMR263W, strain SAP30, hits give low values 1 | locus YNL175C, strain NOP13, hits give low values 1.03 | locus YNL197C, strain WHI3, hits give low values 1.02 | locus YNL224C, strain SQS1, hits give low values 0.991 | locus YNL322C, strain KRE1, hits give low values 1.03 | locus YOR083W, strain WHI5 (second series), hits give low values 0.988 | locus YPL241C, strain CIN2, hits give low values 1

N#C/C(=N/Nc1ccc(F)cc1)C(=O)c1ccccc1
active: [1] 0.853 | [2] 0.855 | [3] 0.842 | [4] 0.844 | [5] 0.862 | [6] 0.858 | [7] 0.859 | [8] 0.903 | [9] 0.859 | [12] 0.84 | [13] 0.853 | [14] 0.832 | [18] 0.842 | [19] 0.841 | [20] 0.854 | [22] 0.855 | [26] 0.704 | [30] 0.842 | [34] 0.84 | [40] 0.873 | [42] 0.804 | [46] 0.841 | [48] 0.85 | [49] 0.853 | [51] 0.863 | [53] 0.83 | [54] 0.87 | [56] 0.852 | [61] 0.868 | [64] 0.653 | [65] 0.876 | [66] 0.747 | [67] 0.863 | [68] 0.886 | [69] 0.862 | [70] 0.883 | [71] 0.844
inactive: [10] 0.906 | [11] 0.913 | [15] 0.756 | [16] 0.794 | [17] 0.885 | [21] 0.913 | [23] 0.693 | [24] 0.98 | [25] 0.769 | [27] 0.826 | [28] 0.762 | [29] 0.799 | [31] 0.731 | [32] 0.942 | [33] 0.907 | [35] 0.836 | [36] 0.654 | [37] 0.895 | [38] 0.872 | [39] 0.839 | [41] 0.883 | [43] 0.815 | [44] 0.721 | [45] 0.854 | [47] 0.821 | [50] 0.819 | [52] 0.657 | [55] 0.795 | [57] 0.885 | [58] 0.849 | [59] 0.783 | [60] 0.736 | [62] 0.701 | [63] 0.757

N#C/C(=N/Nc1ccccc1)C(=O)c1ccccc1OC(F)(F)F
inactive: [1] 0.922 | [2] 0.912 | [3] 0.91 | [4] 0.917 | [5] 0.916 | [6] 0.918 | [7] 0.918 | [8] 0.93 | [9] 0.912 | [10] 0.909 | [11] 0.877 | [12] 0.928 | [13] 0.922 | [14] 0.901 | [15] 0.88 | [16] 0.831 | [17] 0.898 | [18] 0.91 | [19] 0.919 | [20] 0.918 | [21] 0.903 | [22] 0.906 | [23] 0.853 | [24] 0.883 | [25] 0.797 | [27] 0.853 | [28] 0.9 | [29] 0.901 | [30] 0.912 | [31] 0.891 | [32] 0.89 | [33] 0.883 | [34] 0.918 | [35] 0.879 | [36] 0.885 | [37] 0.883 | [38] 0.895 | [39] 0.876 | [40] 0.919 | [41] 0.913 | [43] 0.87 | [44] 0.837 | [45] 0.879 | [46] 0.92 | [47] 0.91 | [48] 0.912 | [49] 0.915 | [50] 0.866 | [51] 0.915 | [52] 0.92 | [53] 0.905 | [54] 0.913 | [55] 0.893 | [56] 0.913 | [57] 0.845 | [58] 0.885 | [59] 0.909 | [60] 0.857 | [61] 0.922 | [62] 0.842 | [63] 0.882 | [64] 0.802 | [65] 0.915 | [66] 0.881 | [67] 0.919 | [68] 0.926 | [69] 0.904 | [70] 0.914 | [71] 0.902
active: [26] 0.841 | [42] 0.816
